# Measured values published in PubChem BioAssay AID590 (National Center for Advancing Translational Sciences (NCATS), 2007).
# Hit rate of the full screen: of about 59,000 compounds, about 6,500 (11%) were called active. Inconclusive results (about 15%) are left out. Cut-off read from the data, not from the text of the source: active = max dye-equivalent concentration above about 10 nM; inconclusive = mostly about 1.1 nM to 9.6 nM; inactive = weaker than that. What follows is part of a selection rich in actives, with near analogues and random picks from the rest. Some compounds were tested as several samples or in several runs, with calls that do not always agree.
# Experiment: qHTS Assay for Spectroscopic Profiling in A350 Spectral Region
# Conditions: Compound autofluorescence, 340/450 nm, Alexa 350 dye-equivalents; active compounds read high
# Excerpt: NIH Molecular Libraries Screening Centers Network [MLSCN]
# NIH Chemical Genomics Center [NCGC]
# Occasionally, the artifactual effect may originate from the compounds own spectral or other biophysical properties which generally tend to track its assay concentration. Pre-screening/profiling the library with respect to the compounds spectral properties should help one exclude false positives early on. While the most informative fluorescent profiling data set is obtained by performing a full excitation and emission scan of each well by using a monochromator-based plate reader, such an approach is practical only on a very limited scale as scanning each well requires long time. An alternative approach, applied here, is to perform plate reader scans using selected excitation and emission wavelength pairs to generate a multidimensional relational database that correlates compound concentration and the respective relative fluorescence intensity at a given wavelength set. A standard curve of Alexa 350 (A 350) present on each plate as six-point concentration series, was used to compute a normalized fluorescence response, termed dye-equivalent concentration, for each compound at each concentration.
# NCGC Assay Protocol Summary:
# 100 mM Tris buffer, pH 8.0
# The wells in columns 1 through 4 of a Kalypsys polypropylene 1536-well compound plate were filled with standard solutions of fluorophore corresponding to the spectral region of interest. Solutions of A 350 were placed in the following wells: I1, J1: 3 mM, I2, J2: 300 uM, I3, J3: 30 uM, I4, J4: zero (DMSO), K1, L1: 3 uM, K2, L2: […], K3, L3: 300 nM, K4, L4: zero (DMSO).
# Six uL of buffer were dispensed to 1536-well Greiner black plates. Compounds and dye standards (23 nL) were transferred via Kalypsys PinTool. The plates were incubated for 15 min at room temperature, and then read on ViewLux (Perkin-Elmer) High-throughput CCD imager using 340 nm and 450 nm excitation and emission filter set.
# Keywords: NIH Roadmap, MLSCN, MLI, MLSMR, qHTS, NCGC, A350, A-350, Fluorescent Profiling.
SMILES,max dye-equivalent concentration,outcome
NC(=O)c1ccc(OC[C@H](O)CN2CC=C(c3ccc(F)cc3)CC2)cc1,inactive,
C[C@H](Br)C(=O)N[C@H](CO)C(=O)O,inactive,
c1ccc2c(c1)[I+]c1ccccc1-2,inactive,
c1ccc(CN2CC[C@@]3(CCCNC3)C2)cc1,13 nM (active),
CSC1=NP(=S)(SC)N(C)c2nc3n(c21)CCC3 (stereo unspecified),26 nM (active),
NCCc1ccc(S(=O)(=O)F)cc1,inactive,
O=C1C2CCN(CC2)C1(CO)CO,inactive,
C[C@H]1CC[C@@]2(NC1)O[C@@H]1C[C@H]3[C@@H]4CC=C5C[C@@H](O)CC[C@]5(C)[C@@H]4CC[C@]3(C)[C@@H]1[C@@H]2C,inactive,
O=C(Nc1cccc(F)c1)N1CC[C@@]2(CCCN(C(=O)Oc3ccccc3)C2)C1,inactive,
N[C@@H](Cc1c[nH]c2ccccc12)c1nnc(SCc2c(F)cccc2Cl)o1,inactive,
COC(=O)COc1cc(C)cc2oc(=O)c3c(c12)CCCC3,inactive,
CC(C)(O)/C=C\C(=O)[C@](C)(O)[C@H]1[C@H](O)C[C@]2(C)[C@@H]3CC=C4[C@@H](C=C(O)C(=O)C4(C)C)[C@]3(C)C(=O)C[C@@]12C,inactive,
CC[N+]1(C)CCCC(OC(=O)C(O)(c2ccccc2)c2ccccc2)C1 (stereo unspecified),inactive,
CCCCCCN=C(CC)c1c(O)n(CCCC)c(=O)[nH]c1=O,inactive,
CN1[C@@H]2CC[C@H]1CC(OC(=O)c1cc(Cl)cc(Cl)c1)C2 (stereo partly specified),inactive,
CC(C)(O)[C@H]1[C@H]2OC(=O)[C@@H]1[C@]1(O)C[C@H]3O[C@]34C(=O)O[C@H]2[C@]14C,inactive,
NCC[Se][Se]CCN,inactive,
CC[C@@](O)(C(=O)O)c1cc2n(c(=O)c1CO)Cc1cc3ccccc3nc1-2,920 nM (active),
CC(=O)c1c(O)c(C)c(O)c(Cc2c(O)c3c(c(C(=O)/C=C\c4ccccc4)c2O)OC(C)(C)C=C3)c1O,inactive,
c1csc(CN2CC3(CCNCC3)C2)n1,inactive,
C[C@]12CC[C@H](O)CC1=CC[C@@H]1[C@H]2CC[C@]2(C)C(=O)CC[C@H]12,inactive,
O=C(O)C(=O)Cc1ccc2c(c1)OCO2,inactive,
C[C@@]12CC[C@H]3[C@@H](CC[C@]4(O)C[C@H](O)CC[C@@]34C=O)[C@]1(O)CC[C@@H]2C1=CC(=O)OC1,inactive,
NCCc1c[nH]c2ccc(O)cc12,inactive,
O=C(c1cc2nc(-c3ccccc3)cc(-c3ccccc3)n2n1)N1CCC2(CC1)OCCO2,48 nM (active),

SMILES,max dye-equivalent concentration,outcome
c1ccc(N2CC[C@@]3(CCCNC3)C2)nc1,inactive,
C/C(CCc1c[nH]c2ccccc12)=N\O,16 nM (active),
Cc1ccc(Cn2nnnc2CN2CCC(n3nnc4ccccc43)CC2)cc1,inactive,
NC[C@H](O)c1ccc(O)cc1,inactive,
Cc1cccc(-n2c(C)nc3cc(C(=O)N4CCC5(CC4)OCCO5)ccc32)c1,inactive,
CCOC(=O)c1c(-c2ccccc2)oc2ccc(OC(=O)N(C)C)cc12,53 nM (active),
CCOC(=O)c1c(N)n(Cc2ccccc2)c2nc3ccccc3nc12,1500 nM (active),
CCN(CC)CCn1ncc2c(N)ncnc21,inactive,
C[N+]1(C)C2CC(OC(=O)C(CO)c3ccccc3)CC1[C@@H]1O[C@H]21 (stereo partly specified),inactive,
CC(=O)O[C@H]1CC[C@@]2(C)[C@@H](CC[C@H]3[C@H]2CC(=O)[C@]2(C)[C@@H]3C[C@@H](N3CC3)[C@H]2C(C)=O)C1,inactive,
CC[C@]1(O)C(=O)OCc2c1cc1n(c2=O)Cc2cc3ccccc3nc2-1,2600 nM (active),
Cc1ccc(S(=O)(=O)O[C@H]2CN3CCC2CC3)cc1,inactive,
N[C@H](C(=O)O)c1cc(=O)[nH]o1,inactive,
CCN1C[C@]2(C)CC[C@H](O)[C@@]34[C@@H]5CC6[C@@H](OC)C[C@@](O)([C@@H]5[C@@H]6O)[C@H](C[C@@H]23)[C@H]14,inactive,
c1csc(CN2CCCC3(CCNCC3)C2)n1,inactive,
C[C@@]12CC[C@H](O)C[C@@H]1CC[C@@H]1[C@@H]2CC[C@@]2(C)[C@@H](C3=CC(=O)OC3)[C@H](O)C[C@]12O,inactive,
CCN1c2nc3c(C)cccn3c(=O)c2CC2(C(=O)N(C)C(=O)N(C)C2=O)C1C (stereo unspecified),38 nM (active),
CC(C)CCC1(CCN)C(=O)NC(=O)NC1=O,inactive,
CN1CCN(C(=O)O[C@@H]2c3nccnc3C(=O)N2c2ccc(Cl)cn2)CC1,inactive,
C[C@]12CC[C@H](O)C[C@@H]1CC[C@H]1[C@H]2CC[C@]2(C)C(=O)CC[C@@H]12,64 nM (active),inactive
CC1=CC(=O)C2=C(C)C[C@H](O)[C@@H]3[C@@H](OC(=O)[C@H]3C)[C@H]12,inactive,
O=C(c1cc(-c2ccncc2)nc2ccccc12)N1CCC2(CC1)OCCO2,inactive,
C=CCN1C(=O)C2(C(C(=O)OCC)=C(N)Oc3c2c(=O)oc2ccccc32)c2ccccc21 (stereo unspecified),inactive,
CS(=N)(=O)CC[C@H](N)P(=O)(O)O (stereo partly specified),inactive,
COc1cc(C[C@H](C)N)c(OC)cc1I,inactive,
